# Assays:
# Assay in all cases: DAPPL (digital affinity profiling via proximity ligation, sequencing); 10 mM Tris-HCl pH 7.5, 50 mM NaCl, 1 mM DTT, 4% glycerol, room temperature, 30 min; GST-TFs on glutathione beads, 16-mer random dsDNA library, 0.1% formaldehyde crosslink after washing; high values mean tight binding
# FLI1 = target: T1, FLI1 (Homo sapiens, UniProt Q01543 1-452); conditions: protein: recombinant; tags: N-terminal GST; dsDNA, one strand shown
# T1 sequence: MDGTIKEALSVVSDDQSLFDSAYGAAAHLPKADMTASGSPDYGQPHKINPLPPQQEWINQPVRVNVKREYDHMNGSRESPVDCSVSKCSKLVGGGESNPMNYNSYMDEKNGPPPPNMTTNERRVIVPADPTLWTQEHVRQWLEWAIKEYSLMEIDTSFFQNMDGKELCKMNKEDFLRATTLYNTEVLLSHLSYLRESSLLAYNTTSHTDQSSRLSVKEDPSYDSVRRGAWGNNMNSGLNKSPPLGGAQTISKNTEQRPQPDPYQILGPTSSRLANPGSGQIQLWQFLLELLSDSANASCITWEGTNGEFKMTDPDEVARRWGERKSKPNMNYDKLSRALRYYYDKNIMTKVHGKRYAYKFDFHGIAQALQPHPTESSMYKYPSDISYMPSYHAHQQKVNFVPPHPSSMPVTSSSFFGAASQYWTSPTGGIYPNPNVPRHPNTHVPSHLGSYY
# Outline: (§1)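 The binding signal reported is, for every hexamer, its read frequency for a factor over its read frequency for the tag-only sample. Reads came from pools of yeast-expressed, GST-fused human transcription factors on glutathione beads, barcoded with DNA and mixed with that sample, which were incubated with 200 nmole of a random double-stranded 16-mer DNA library in Tris/NaCl/DTT/glycerol buffer at room temperature for 30 min. After washing, the pools were crosslinked with 0.1% formaldehyde, proximity-ligated with BsaI/T4 ligase for 1 h at 37 °C, PCR-amplified and sequenced on an Illumina NextSeq500.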
# ELK1 = target: T2, ELK1 (Homo sapiens, UniProt P19419 1-428); conditions: protein: recombinant; tags: N-terminal GST; dsDNA, one strand shown
# T2 sequence: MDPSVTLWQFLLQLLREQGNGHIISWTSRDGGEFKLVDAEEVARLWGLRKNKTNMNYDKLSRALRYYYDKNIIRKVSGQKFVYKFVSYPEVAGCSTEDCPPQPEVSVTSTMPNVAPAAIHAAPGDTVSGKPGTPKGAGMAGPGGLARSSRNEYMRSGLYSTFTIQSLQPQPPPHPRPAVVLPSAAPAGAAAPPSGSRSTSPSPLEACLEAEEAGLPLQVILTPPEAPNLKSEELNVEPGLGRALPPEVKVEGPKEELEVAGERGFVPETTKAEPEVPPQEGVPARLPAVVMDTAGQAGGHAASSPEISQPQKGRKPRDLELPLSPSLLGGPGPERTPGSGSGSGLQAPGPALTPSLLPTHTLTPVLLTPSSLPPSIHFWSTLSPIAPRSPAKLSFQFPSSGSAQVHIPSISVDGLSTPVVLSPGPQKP
# Outline: as §1
# GABPA = target: T3, GABPA (Homo sapiens, UniProt Q06546 1-454); conditions: protein: recombinant; tags: N-terminal GST; dsDNA, one strand shown
# T3 sequence: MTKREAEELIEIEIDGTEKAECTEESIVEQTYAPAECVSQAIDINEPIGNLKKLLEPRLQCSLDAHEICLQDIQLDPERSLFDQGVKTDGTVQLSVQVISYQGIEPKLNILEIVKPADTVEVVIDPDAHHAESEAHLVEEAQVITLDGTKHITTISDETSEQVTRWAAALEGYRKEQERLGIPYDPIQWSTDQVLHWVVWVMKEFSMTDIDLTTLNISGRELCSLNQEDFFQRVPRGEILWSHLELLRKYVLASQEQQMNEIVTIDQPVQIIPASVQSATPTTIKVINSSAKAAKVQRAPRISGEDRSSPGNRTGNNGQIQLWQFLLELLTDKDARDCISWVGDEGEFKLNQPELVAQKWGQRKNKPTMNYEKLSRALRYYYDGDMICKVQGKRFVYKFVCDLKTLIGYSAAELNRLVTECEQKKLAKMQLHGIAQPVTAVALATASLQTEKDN
# Outline: as §1
# ERG = target: T4, ERG (Homo sapiens, UniProt P11308 1-479); conditions: protein: recombinant; tags: N-terminal GST; dsDNA, one strand shown
# T4 sequence: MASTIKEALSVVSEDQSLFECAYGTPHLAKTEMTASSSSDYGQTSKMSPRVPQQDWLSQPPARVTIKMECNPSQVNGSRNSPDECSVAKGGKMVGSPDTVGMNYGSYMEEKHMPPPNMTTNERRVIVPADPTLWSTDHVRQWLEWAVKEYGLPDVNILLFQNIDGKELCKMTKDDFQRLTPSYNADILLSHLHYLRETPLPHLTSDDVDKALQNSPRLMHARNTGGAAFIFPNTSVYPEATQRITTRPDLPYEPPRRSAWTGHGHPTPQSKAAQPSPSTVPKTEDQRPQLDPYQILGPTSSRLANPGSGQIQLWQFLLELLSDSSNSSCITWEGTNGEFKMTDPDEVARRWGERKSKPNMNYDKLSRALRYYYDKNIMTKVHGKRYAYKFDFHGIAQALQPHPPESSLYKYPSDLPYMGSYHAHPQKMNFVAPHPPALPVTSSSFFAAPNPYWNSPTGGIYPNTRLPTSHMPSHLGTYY
# Outline: as §1
# ELF1 = ELF1 (Homo sapiens, UniProt P32519 1-619); conditions: protein: recombinant; tags: N-terminal GST; dsDNA, one strand shown
# Outline: as §1
# EHF = target: T5, EHF (Homo sapiens, UniProt Q9NZC4 1-300); conditions: protein: recombinant; tags: N-terminal GST; dsDNA, one strand shown
# T5 sequence: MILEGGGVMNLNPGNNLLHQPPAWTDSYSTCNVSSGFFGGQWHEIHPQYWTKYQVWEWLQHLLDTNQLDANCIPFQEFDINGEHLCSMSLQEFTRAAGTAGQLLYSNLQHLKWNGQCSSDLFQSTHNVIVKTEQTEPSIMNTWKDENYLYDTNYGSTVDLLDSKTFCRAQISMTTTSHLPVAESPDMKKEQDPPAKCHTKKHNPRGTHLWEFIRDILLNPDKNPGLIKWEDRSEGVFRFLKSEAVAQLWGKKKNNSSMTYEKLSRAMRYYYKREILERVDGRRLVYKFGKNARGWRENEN
# Outline: as §1
# SPI1 = SPI1 (Homo sapiens, UniProt P17947 1-270); conditions: protein: recombinant; tags: N-terminal GST; dsDNA, one strand shown
# Outline: as §1
# SPIB = SPIB (Homo sapiens, UniProt Q01892 1-262); conditions: protein: recombinant; tags: N-terminal GST; dsDNA, one strand shown
# Outline: as §1
# ELK3 = target: T6, ELK3 (Homo sapiens, UniProt P41970 1-407); conditions: protein: recombinant; tags: N-terminal GST; dsDNA, one strand shown
# T6 sequence: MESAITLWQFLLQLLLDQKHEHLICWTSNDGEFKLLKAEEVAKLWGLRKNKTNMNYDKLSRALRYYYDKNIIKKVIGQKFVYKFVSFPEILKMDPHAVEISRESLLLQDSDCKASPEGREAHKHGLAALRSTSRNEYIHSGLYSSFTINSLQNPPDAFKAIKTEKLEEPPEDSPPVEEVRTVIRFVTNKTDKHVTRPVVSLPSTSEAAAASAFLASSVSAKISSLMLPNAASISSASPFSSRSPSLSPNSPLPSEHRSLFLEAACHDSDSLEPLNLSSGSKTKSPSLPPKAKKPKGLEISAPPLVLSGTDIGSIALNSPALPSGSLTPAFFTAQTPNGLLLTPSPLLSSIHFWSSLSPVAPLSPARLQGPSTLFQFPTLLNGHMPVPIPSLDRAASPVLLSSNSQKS
# Outline: as §1
# FEV = target: T7, FEV (Homo sapiens, UniProt Q99581 1-238); conditions: protein: recombinant; tags: N-terminal GST; dsDNA, one strand shown
# T7 sequence: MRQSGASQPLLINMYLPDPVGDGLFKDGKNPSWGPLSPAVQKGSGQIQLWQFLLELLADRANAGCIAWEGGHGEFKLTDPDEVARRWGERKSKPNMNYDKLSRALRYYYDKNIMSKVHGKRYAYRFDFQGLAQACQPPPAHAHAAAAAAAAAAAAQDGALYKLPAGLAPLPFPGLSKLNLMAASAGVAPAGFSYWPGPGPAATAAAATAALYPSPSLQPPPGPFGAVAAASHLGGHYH
# Outline: as §1
# ETV5 = ETV5 (Homo sapiens, UniProt P41161 1-510); conditions: protein: recombinant; tags: N-terminal GST; dsDNA, one strand shown
# Outline: as §1
# HSF1 = HSF1 (Homo sapiens, UniProt Q00613 1-529); conditions: protein: recombinant; tags: N-terminal GST; chain copies: 3; dsDNA, one strand shown
# Outline: as §1
# SPIC = target: T8, SPIC (Homo sapiens, UniProt Q8N5J4 1-248); conditions: protein: recombinant; tags: N-terminal GST; dsDNA, one strand shown
# T8 sequence: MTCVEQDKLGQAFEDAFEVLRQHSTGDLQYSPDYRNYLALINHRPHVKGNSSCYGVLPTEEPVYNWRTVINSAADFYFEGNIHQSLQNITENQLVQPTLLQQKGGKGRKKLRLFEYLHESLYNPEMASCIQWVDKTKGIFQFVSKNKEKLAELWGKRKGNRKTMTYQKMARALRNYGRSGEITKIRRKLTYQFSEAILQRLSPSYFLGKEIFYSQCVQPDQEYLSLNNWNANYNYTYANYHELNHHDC
# Outline: as §1
# ELF4 = ELF4 (Homo sapiens, UniProt Q99607 1-663); conditions: protein: recombinant; tags: N-terminal GST; dsDNA, one strand shown
# Outline: as §1
# ELK4 = target: T9, ELK4 (Homo sapiens, UniProt P28324-2 1-405); conditions: protein: recombinant; tags: N-terminal GST; dsDNA, one strand shown
# T9 sequence: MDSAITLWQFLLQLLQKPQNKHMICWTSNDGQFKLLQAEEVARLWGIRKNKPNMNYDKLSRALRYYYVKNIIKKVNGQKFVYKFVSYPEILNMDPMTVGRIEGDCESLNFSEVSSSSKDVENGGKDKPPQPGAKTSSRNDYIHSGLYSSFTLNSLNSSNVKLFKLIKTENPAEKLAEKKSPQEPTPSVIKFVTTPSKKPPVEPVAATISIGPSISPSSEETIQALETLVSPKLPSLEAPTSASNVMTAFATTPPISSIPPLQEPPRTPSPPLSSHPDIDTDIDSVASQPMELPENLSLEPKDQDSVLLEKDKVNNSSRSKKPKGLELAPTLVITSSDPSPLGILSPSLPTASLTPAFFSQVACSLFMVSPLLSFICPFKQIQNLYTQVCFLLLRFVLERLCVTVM
# Outline: as §1
# ETV2 = target: T10, ETV2 (Homo sapiens, UniProt O00321 1-342); conditions: protein: recombinant; tags: N-terminal GST; dsDNA, one strand shown
# T10 sequence: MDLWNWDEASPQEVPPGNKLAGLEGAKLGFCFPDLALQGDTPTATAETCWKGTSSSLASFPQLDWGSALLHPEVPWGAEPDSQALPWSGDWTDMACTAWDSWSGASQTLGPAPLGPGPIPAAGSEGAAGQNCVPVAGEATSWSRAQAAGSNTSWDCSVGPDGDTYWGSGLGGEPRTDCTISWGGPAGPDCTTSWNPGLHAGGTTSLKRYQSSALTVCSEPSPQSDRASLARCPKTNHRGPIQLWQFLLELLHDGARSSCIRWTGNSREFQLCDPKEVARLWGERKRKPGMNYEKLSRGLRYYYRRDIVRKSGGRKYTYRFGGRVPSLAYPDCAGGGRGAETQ
# Outline: as §1
# ELF3 = target: T11, ELF3 (Homo sapiens, UniProt P78545 1-371); conditions: protein: recombinant; tags: N-terminal GST; dsDNA, one strand shown
# T11 sequence: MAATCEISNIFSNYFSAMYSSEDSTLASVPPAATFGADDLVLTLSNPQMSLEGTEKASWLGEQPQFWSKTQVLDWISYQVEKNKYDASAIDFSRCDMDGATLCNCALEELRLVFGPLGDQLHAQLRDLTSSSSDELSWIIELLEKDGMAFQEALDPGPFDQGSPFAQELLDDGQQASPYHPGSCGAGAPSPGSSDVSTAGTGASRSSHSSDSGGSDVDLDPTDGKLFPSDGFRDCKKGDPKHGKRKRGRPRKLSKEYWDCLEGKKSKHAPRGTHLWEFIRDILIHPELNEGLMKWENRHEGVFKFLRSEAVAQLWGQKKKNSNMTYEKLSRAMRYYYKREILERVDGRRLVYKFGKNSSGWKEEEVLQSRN
# Outline: as §1
# ETV1 = ETV1 (Homo sapiens, UniProt P50549 1-477); conditions: protein: recombinant; tags: N-terminal GST; dsDNA, one strand shown
# Outline: as §1
# Chain of ELF1 (P32519 whole entry): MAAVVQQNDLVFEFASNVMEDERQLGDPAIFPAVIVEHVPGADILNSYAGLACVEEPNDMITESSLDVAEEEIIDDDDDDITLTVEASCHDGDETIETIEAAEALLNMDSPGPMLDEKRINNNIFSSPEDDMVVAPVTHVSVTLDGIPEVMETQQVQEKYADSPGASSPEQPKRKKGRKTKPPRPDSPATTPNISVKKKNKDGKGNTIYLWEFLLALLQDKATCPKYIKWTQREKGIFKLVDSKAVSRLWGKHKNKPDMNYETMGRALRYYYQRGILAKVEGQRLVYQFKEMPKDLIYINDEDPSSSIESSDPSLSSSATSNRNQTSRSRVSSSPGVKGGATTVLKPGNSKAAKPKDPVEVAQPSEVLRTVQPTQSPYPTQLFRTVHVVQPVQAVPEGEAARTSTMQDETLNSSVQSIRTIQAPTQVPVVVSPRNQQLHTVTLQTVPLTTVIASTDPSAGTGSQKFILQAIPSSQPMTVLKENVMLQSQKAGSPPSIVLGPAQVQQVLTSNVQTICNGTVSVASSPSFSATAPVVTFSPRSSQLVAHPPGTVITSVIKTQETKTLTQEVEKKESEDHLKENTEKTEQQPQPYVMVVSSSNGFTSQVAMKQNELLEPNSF
# Chain of SPIB (Q01892 whole entry): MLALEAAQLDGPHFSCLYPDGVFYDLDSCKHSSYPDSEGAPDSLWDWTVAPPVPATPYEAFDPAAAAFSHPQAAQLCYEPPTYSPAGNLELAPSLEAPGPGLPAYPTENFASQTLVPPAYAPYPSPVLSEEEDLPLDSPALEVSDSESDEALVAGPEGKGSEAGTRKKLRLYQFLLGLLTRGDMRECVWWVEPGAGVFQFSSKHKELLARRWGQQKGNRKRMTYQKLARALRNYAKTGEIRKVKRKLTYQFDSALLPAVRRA
# Chain of ETV1 (P50549 whole entry): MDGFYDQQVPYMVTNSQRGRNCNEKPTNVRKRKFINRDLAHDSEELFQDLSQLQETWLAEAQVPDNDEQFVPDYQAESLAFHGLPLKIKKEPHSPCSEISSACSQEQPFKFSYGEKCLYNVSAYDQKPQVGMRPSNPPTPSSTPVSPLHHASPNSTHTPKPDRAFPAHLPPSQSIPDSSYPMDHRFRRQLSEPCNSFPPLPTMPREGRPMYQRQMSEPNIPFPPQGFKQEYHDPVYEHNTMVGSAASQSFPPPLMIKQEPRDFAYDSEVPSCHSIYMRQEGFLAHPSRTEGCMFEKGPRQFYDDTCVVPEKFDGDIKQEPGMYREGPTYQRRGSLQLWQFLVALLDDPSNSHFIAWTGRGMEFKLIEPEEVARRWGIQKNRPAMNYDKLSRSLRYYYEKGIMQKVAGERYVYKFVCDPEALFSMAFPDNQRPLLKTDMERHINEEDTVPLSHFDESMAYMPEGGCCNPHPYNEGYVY
# Chain of HSF1 (Q00613 whole entry): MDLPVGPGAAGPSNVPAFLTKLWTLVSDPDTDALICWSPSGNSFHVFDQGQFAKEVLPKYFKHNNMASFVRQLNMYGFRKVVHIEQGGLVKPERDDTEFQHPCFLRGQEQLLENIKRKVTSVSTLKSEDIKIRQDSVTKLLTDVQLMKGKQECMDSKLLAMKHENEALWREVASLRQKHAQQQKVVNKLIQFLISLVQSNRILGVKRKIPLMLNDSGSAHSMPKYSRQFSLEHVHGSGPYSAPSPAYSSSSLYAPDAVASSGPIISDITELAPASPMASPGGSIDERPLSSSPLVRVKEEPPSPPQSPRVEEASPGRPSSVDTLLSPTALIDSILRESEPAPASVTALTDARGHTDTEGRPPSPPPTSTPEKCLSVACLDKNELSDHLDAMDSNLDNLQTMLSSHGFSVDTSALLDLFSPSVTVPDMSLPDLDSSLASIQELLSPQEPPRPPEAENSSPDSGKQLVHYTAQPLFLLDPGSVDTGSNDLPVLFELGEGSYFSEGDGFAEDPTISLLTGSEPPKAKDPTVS
# Chain of ETV5 (P41161 whole entry): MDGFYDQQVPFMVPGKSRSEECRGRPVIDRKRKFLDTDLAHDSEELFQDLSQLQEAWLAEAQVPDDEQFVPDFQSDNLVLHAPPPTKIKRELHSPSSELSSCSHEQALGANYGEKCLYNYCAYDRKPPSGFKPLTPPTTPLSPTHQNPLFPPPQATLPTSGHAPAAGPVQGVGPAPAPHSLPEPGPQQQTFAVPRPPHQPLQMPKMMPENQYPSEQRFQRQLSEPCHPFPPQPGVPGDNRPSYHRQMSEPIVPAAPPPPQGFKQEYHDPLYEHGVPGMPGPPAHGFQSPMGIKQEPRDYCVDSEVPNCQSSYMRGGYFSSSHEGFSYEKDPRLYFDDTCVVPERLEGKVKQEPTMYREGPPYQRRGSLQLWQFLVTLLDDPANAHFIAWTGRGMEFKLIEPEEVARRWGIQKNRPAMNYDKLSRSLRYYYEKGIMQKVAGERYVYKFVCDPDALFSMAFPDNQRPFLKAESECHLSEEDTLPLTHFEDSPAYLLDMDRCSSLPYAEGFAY
# Chain of ELF4 (Q99607 whole entry): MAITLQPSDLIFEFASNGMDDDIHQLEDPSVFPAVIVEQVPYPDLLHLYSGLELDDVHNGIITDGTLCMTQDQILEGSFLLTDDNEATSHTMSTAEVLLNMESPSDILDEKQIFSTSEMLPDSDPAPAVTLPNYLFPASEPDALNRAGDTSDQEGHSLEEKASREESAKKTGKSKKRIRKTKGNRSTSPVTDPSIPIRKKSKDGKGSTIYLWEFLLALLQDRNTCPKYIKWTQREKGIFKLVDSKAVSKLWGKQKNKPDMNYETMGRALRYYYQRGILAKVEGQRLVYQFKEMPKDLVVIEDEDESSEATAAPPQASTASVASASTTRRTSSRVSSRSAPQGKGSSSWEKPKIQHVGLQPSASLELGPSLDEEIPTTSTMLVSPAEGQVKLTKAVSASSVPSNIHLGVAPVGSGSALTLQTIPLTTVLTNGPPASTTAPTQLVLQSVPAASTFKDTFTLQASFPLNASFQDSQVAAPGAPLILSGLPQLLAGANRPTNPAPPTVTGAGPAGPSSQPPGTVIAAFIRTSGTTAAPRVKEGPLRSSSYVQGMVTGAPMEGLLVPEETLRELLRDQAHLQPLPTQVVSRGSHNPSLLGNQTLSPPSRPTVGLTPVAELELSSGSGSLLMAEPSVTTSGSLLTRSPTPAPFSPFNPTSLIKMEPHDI
sequence,measurement,setting,value
GAAGTA,binding signal,FLI1,"1.88 fold enrichment (6-mer frequency, TF over GST control)"
same,binding signal,ELK1,"2.23 fold enrichment (6-mer frequency, TF over GST control)"
same,binding signal,GABPA,"1.68 fold enrichment (6-mer frequency, TF over GST control)"
same,binding signal,ERG,"2.03 fold enrichment (6-mer frequency, TF over GST control)"
same,binding signal,ELF1,"1.84 fold enrichment (6-mer frequency, TF over GST control)"
same,binding signal,EHF,"2.13 fold enrichment (6-mer frequency, TF over GST control)"
same,binding signal,SPI1,"2.32 fold enrichment (6-mer frequency, TF over GST control)"
same,binding signal,SPIB,"1.95 fold enrichment (6-mer frequency, TF over GST control)"
same,binding signal,ELK3,"2.1 fold enrichment (6-mer frequency, TF over GST control)"
same,binding signal,FEV,"2.05 fold enrichment (6-mer frequency, TF over GST control)"
same,binding signal,ETV5,"2.16 fold enrichment (6-mer frequency, TF over GST control)"
same,binding signal,HSF1,"1.02 fold enrichment (6-mer frequency, TF over GST control)"
same,binding signal,SPIC,"2.19 fold enrichment (6-mer frequency, TF over GST control)"
same,binding signal,ELF4,"1.74 fold enrichment (6-mer frequency, TF over GST control)"
same,binding signal,ELK4,"1.71 fold enrichment (6-mer frequency, TF over GST control)"
same,binding signal,ETV2,"1.89 fold enrichment (6-mer frequency, TF over GST control)"
same,binding signal,ELF3,"2.08 fold enrichment (6-mer frequency, TF over GST control)"
same,binding signal,ETV1,"2.11 fold enrichment (6-mer frequency, TF over GST control)"
